Assay results reported in PubChem BioAssay (NCATS).
Where “and” joins values, the source holds several entries; their conditions need not be identical. Equal entries are not always repeated. Records with an inconclusive call do not appear. Calls of active or inactive are those of the source. The call rests on the fitted dose curve; in most records, active means well fitted inhibition curve with a large enough effect; inconclusive means small, poorly fitted or top-dose-only effect; inactive means flat fitted curve, though single readings scatter.

How the values were obtained:
Assay in all cases: Cytotoxic Profiling of Annotated Libraries Using Quantitative High-Throughput Screening (AID 1296008); further: nearly all actives have a fitted effect of over 60% in size
Details in all cases: Five cell lines viability, CellTiter-Glo ATP luminescence, 48-72 h; max response: hits give low values
CRL-7250 = system: CRL-7250
In short: (§1)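 Cells exposed to compounds for 48 or 72 hr at 37 degrees Celsius. Viability read as ATP-coupled luminescence with CellTiter-Glo after 10 min at room temperature.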

HEK293 = system: HEK293
In short: as §1

HaCat = system: HaCat
In short: as §1

KB-3-1 = system: KB-3-1
In short: as §1

NIH3T3 = system: NIH3T3
In short: as §1
On the % scale 0 is the no-effect control and ±100 the full control effect; potency means the concentration at half of the fitted maximal effect.

CC(=O)N[C@@H]1[C@H](O[C@@H]2c3ccc(c(Cl)c3)Oc3cc4cc(c3O[C@H]3O[C@H](CO)[C@@H](O)[C@H](O)[C@H]3NC(=O)CCCCCCCC(C)C)Oc3ccc(cc3Cl)C[C@H]3NC(=O)[C@H](N)c5ccc(O)c(c5)Oc5cc(O)cc(c5)[C@H](NC3=O)C(=O)N[C@H]4C(=O)N[C@H]3C(=O)N[C@@H]2C(=O)N[C@@H](C(=O)O)c2cc(O)cc(O[C@H]4O[C@H](CO)[C@@H](O)[C@H](O)[C@H]4O)c2-c2cc3ccc2O)O[C@H](CO)[C@@H](O)[C@@H]1O
inactive: outcome (CRL-7250) | outcome (HEK293) | max response (HaCat) 2.16% | outcome (KB-3-1) | max response (NIH3T3) 4.41%

O=c1[nH]c(=O)n([C@H]2C[C@@H](O)[C@@H](CO)O2)cc1C=CBr
inactive: max response (CRL-7250) -10.9% | max response (HEK293) -1.26% | max response (HaCat) -10.4% | outcome (KB-3-1) | outcome (NIH3T3)

CC(=O)N[C@H]1[C@@H]([C@H](O)[C@H](O)CO)OC(C(=O)O)=C[C@@H]1N=C(N)N
inactive: max response (CRL-7250) -3% | max response (HEK293) 2.95% | max response (HaCat) -9.9% | outcome (KB-3-1) | max response (NIH3T3) 3.71%

Cc1ncc(-c2ccnc(Nc3ccc(S(C)(=O)=O)cc3)n2)n1C(C)C
active: Potency (CRL-7250) 3720 nM | Potency (HEK293) 4610 nM | Potency (HaCat) 8.33 µM and 5.8 µM | Potency (KB-3-1) 5.26 µM and 5.17 µM | Potency (NIH3T3) 13200 nM

CC(C)C[C@H](NC(=O)CNC(=O)c1cc(Cl)ccc1Cl)B1OC(=O)CC(CC(=O)O)(C(=O)O)O1 (stereo not given in full)
active: Potency (CRL-7250) 1320 nM | Potency (HEK293) 469 nM | Potency (HaCat) 4.18 µM | Potency (KB-3-1) 1.05 µM | Potency (NIH3T3) 833 nM

COC1=C(OC)C(=O)C(CC=C(C)CCC=C(C)CCC=C(C)CCC=C(C)CCC=C(C)CCC=C(C)CCC=C(C)CCC=C(C)CCC=C(C)CCC=C(C)C)=C(C)C1=O
inactive: outcome (CRL-7250) | max response (HEK293) -5.18% | max response (HaCat) -8.05% | max response (KB-3-1) -1.17% | max response (NIH3T3) 4.96%

Cn1cc(CNCC2CCN(c3ncc(C(=O)NO)cn3)CC2)c2ccccc21
active: Potency (CRL-7250) 332 nM | Potency (HEK293) 187 nM | Potency (HaCat) 0.662 µM | Potency (KB-3-1) 0.132 µM | Potency (NIH3T3) 526 nM

C[C@H](CCC(=O)O)[C@H]1CCC2C3C[C@H](O)[C@@H]4C[C@H](O)CC[C@]4(C)C3CC[C@@]21C (stereo not given in full)
inactive: max response (CRL-7250) 3.11% | max response (HEK293) 4.87% | max response (HaCat) -16.1% | max response (KB-3-1) 6.35% | outcome (NIH3T3)

C=C(C)[C@@H]1CC[C@]2(C(=O)O)CC[C@]3(C)[C@H](CC[C@@H]4[C@@]5(C)CC[C@H](O)C(C)(C)[C@@H]5CC[C@]43C)[C@@H]12
inactive: max response (CRL-7250) -12.6% | max response (HEK293) -13.5% | max response (HaCat) 1.59% | max response (KB-3-1) -12.2% | max response (NIH3T3) 0.0342%

CN(C)CC[C@H](c1ccc(Cl)cc1)c1ccccn1
inactive: outcome (CRL-7250) | max response (HEK293) -15.3% | max response (HaCat) -31.9% | max response (KB-3-1) -7.57% | max response (NIH3T3) -0.393%

CC(C)N(CC[C@H](c1ccccc1)c1cc(CO)ccc1O)C(C)C
inactive: outcome (CRL-7250) | max response (HEK293) 0.962% | max response (HaCat) -1.81% | outcome (KB-3-1) | outcome (NIH3T3)

CC(=O)O[C@H]1C[C@@H]2CC[C@H]3[C@H]4C[C@H]([N+]5(C)CCCCC5)[C@@H](OC(C)=O)[C@@]4(C)CC[C@@H]3[C@@]2(C)C[C@H]1N1CCCCC1
inactive: max response (CRL-7250) -4.19% | max response (HEK293) 2.19% | max response (HaCat) -11.8% | max response (KB-3-1) 2.79% | max response (NIH3T3) 4.95%

CN[C@@H]1C[C@H]2O[C@@](C)([C@H]1OC)n1c3ccccc3c3c4c(c5c6ccccc6n2c5c31)C(=O)N[C@H]4O
active: Potency (CRL-7250) 264 nM | Potency (HEK293) 469 nM | Potency (HaCat) 1.48 µM | Potency (KB-3-1) 2.64 µM | Potency (NIH3T3) 166 nM

CC(Cc1ccc(O)c(O)c1)(NN)C(=O)O (stereo not given)
inactive: outcome (CRL-7250) | max response (HEK293) -17.2% | max response (HaCat) -11% | max response (KB-3-1) -1.08% | max response (NIH3T3) -2.89%

O=C(O)C(=O)Nc1cccc(C2=NN=N[N]2)c1
inactive: outcome (CRL-7250) | max response (HEK293) -1.4% | max response (HaCat) -4.6% | max response (KB-3-1) 7.57% | max response (NIH3T3) -1.86%

C[C@H](NC(=O)C(C#N)=Cc1cccc(Br)n1)c1ccccc1
active: Potency (CRL-7250) 5260 nM | Potency (HEK293) 4180 nM | Potency (HaCat) 10.5 µM | Potency (KB-3-1) 4.69 µM | Potency (NIH3T3) 9350 nM

O=C(C=CC#Cc1cccc(NS(=O)(=O)c2ccccc2)c1)NO
active: Potency (CRL-7250) 13200 nM | Potency (HEK293) 8330 nM | Potency (HaCat) 11.8 µM | Potency (KB-3-1) 5.26 µM | Potency (NIH3T3) 10500 nM

COc1ccc(C(C)=O)c(O)c1
inactive: max response (CRL-7250) -6.37% | max response (HEK293) 0.614% | max response (HaCat) -4.96% | max response (KB-3-1) 4.34% | max response (NIH3T3) 2.86%

CC(C)(O)[C@H]1CC[C@@](C)([C@H]2[C@@H](O)C[C@@]3(C)[C@@H]4C[C@H](O[C@@H]5O[C@H](CO)[C@@H](O)[C@H](O)[C@@H]5O)[C@H]5C(C)(C)[C@@H](O[C@@H]6OC[C@@H](O)[C@H](O)[C@@H]6O)CC[C@@]56C[C@@]46CC[C@]23C)O1
inactive: outcome (CRL-7250) | max response (HEK293) 2.98% | max response (HaCat) -6.06% | max response (KB-3-1) 2.16% | outcome (NIH3T3)

C[C@H](NCc1ccc2c(c1)nc(NC(=O)c1ccc(-c3cn[nH]c3)s1)n2CCc1ccccc1)C(C)(C)C
active: Potency (CRL-7250) 1870 nM | Potency (HEK293) 935 nM | Potency (HaCat) 2.96 µM | Potency (KB-3-1) 1.05 µM | Potency (NIH3T3) 2640 nM
